Source: PubChem BioAssay
VHR inh abs – blocks human VHR1 dual specificity phosphatase; P51452; recombinant VHR phosphatase, pNPP absorbance; inhibition, % at 13.3 µM; 0.52% of 290,000 active; AID 1654; in the data active means inhibition above about 50%
PfHsp40 rescue – rescue of PfHsp40-mediated yeast toxicity. S. cerevisiae expressing PfHsp40, growth rescue, ATP luminescence. growth rescue, % at 12.5 µM. 0.68% of 340,000 active. AID 504582; in the data active means growth rescue above about 28%, passing the limit was not always enough;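 further: yeast W303a lacking pdr1 and pdr3 grown in galactose medium; growth measured after three days at 30 °C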
PrPC TRFRET – inhibitors of human cell surface prion protein PrPC | AID 720596 | TR-FRET read-out | inhibition, % at 13.8 µM | 0.43% of 370,000 active | P04156; in the data active means inhibition above about 24%; further: 0% = median of the test wells and 100% = reference compound wells
RN4220 kill – kills Staphylococcus aureus RN4220; AID 1259311; inhibition, % (concentration not given with the values); S. aureus RN4220 growth, OD600, 16 h; 0.33% of 330,000 active; in the data active means inhibition above about 85%;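 further: plate controls were untreated cells for no effect and reference antibiotic for full effect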
ugtP null kill – growth inhibition of S. aureus ugtP deletion strain | AID 1259309 | 0.54% of 330,000 active | S. aureus RN4220 ugtP deletion, OD600 growth, 16 h | growth inhibition, % (concentration not given with the values); in the data active means growth inhibition above about 68%;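 further: plate controls were untreated wells for no effect and antibiotic for full effect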
PrPC TRFRET cf – cell surface PrPC inhibition, TR-FRET confirmation. shares compounds with PrPC TRFRET. inhibition, % at 13.8 µM. cell surface PrPC level. 65% of 1,500 active; in the data active means inhibition above about 25%
LD9 cytotox – counter-screen for PrPc inhibitors: cytotoxicity in LD9 cells; shares compounds with PrPC TRFRET; luminescence viability; 29% of 1,500 active; inhibition, % at 13.8 µM; in the data active means inhibition above about 9.5%
Active calls of the source: *; · = no result shown. Sampled rows, rich in hits. Any-hit rate of the full collection: about 1.8%.

SMILES | VHR inh abs | PfHsp40 rescue | PrPC TRFRET | RN4220 kill | ugtP null kill | PrPC TRFRET cf | LD9 cytotox
C=CCn1c(=O)c(C(=O)NCCNCC)c(O)c2ccccc21 | 22 | 0 | 1 | 2 | 6 | · | ·
Cc1cc(C)nc(N=C(N)Nc2ccc(C)c([N+](=O)[O-])c2)n1 | · | · | · | 3 | 0 | · | ·
COCCN1C(=O)NC(CCc2ccccc2)C(C(C)=O)C1C (stereo not given) | · | · | · | 5 | -9 | · | ·
CCC1=C2CCC3C(=O)N(c4ccccc4)C(=O)C3C2[C@@]2(C)C(=NCc3ccccc3)OC(=O)N2C1=O (stereo not given in full) | · | · | · | 3 | 2 | · | ·
N#Cc1c(-c2ccccc2)nc(SCc2ccc(Cl)cc2)[nH]c1=O | -29 | 3 | -3 | · | · | · | ·
Cn1cnnc1SCC(=O)NN=Cc1ccc(OCC(N)=O)cc1 | · | · | · | 3 | 5 | · | ·
CC(C)(C)c1nc(SCC(=O)NNC(=O)c2ccccc2)c2ccccc2n1 | 17 | -1 | 45* | 9 | 9 | 67* | -11
O=C(Nc1ccc(N2CCN(C(=O)c3ccccc3)CC2)c(Cl)c1)c1ccc(Br)o1 | 0 | 5 | 33* | 1 | -3 | 41* | 24*
CC(O)C1C=CC=CC(=O)OC2CC3OC4C5OC5(C)C(O)CC4(COC(=O)C(O)C(C)CCO1)C2(C)C31CO1 (stereo not given) | · | · | 92* | · | · | 99* | 40*
CCC(=O)N1CCN(c2ccc(-n3c(=O)ccc4cnc5ccc(-c6cnc7ccccc7c6)cc5c43)cc2C(F)(F)F)CC1 | · | · | 37* | · | · | 39* | 33*
C=CCn1cc(/C=N/Nc2nc3ccccc3[nH]2)c2ccccc21 | -6 | 0 | 27* | · | · | 24 | 14*
O=C(NC(Cc1ccccc1)C(=O)NC(Cc1ccccc1)C(=O)O)OCc1ccccc1 (stereo not given) | · | · | · | 4 | 4 | · | ·
COC(=O)CN1C(=O)C2C(C3CC3)N3C(=O)CN(Cc4ccc(-c5ccccc5)cc4)C(=O)[C@@]3(Cc3ccccc3)C2C1=O (stereo not given in full) | · | · | · | 8 | 1 | · | ·
Cc1[nH]n(C(N)=S)c(=O)c1N=Nc1cccc(C(F)(F)F)c1 | -7 | 2 | 2 | 0 | 1 | · | ·
C[n+]1c(-c2ccccc2)cc2c(=Cc3ccc([N+](=O)[O-])cc3)c3ccccc3n21 | · | 2 | -41 | · | · | · | ·
C[C@@]12CCC3[C@@](CCC4[C@@]3(C)CCC[C@@]4(C)C(=O)O)(CC1NCc1ccccc1)C2 (stereo not given in full) | · | · | · | 7 | 2 | · | ·
CC(C)CSc1nnc2c3ccccc3n(C)c2n1 | 14 | 21 | 58* | 13 | 11 | 66* | -3
COc1ccc([N+]([O-])=Cc2ccoc2)cc1 | · | · | · | 3 | 1 | · | ·
C=C1C(=O)O[C@@]23C1CCC(C)C2CC[C@@]1(C)OC31 (stereo not given in full) | · | · | · | 7 | 0 | · | ·
COc1ccc(/C(O)=C2/C(=O)C(=O)N(Cc3cccnc3)C2c2ccncc2)cc1F (stereo not given) | 24 | 0 | -7 | -1 | 0 | · | ·
Cc1cc(NC(=O)c2sc(Nc3ccc(F)cc3)nc2N)no1 | 12 | 2 | 26* | · | · | 26* | 13*
Cc1ccc(CN2CCCCC(NC(=O)c3ccc(COc4ccccc4)cc3)C2=O)cc1 (stereo not given) | · | · | 25* | · | · | 19 | 1
COc1ccc(-c2cc(C(=O)NN=C/C(C)=C/c3ccccc3)[nH]n2)cc1 | · | · | 25* | · | · | 20 | -2
COc1ccc(C=NNc2nncc3ccccc23)cc1 | · | · | · | 5 | 5 | · | ·
Cc1ccc(-c2cc(C(=O)N(C)Cc3cnn(C)c3C)c3cc(Br)ccc3n2)cc1 | 5 | 2 | 75* | 9 | 8 | 90* | 4
SMILES | VHR inh abs | PfHsp40 rescue | PrPC TRFRET | RN4220 kill | ugtP null kill | PrPC TRFRET cf | LD9 cytotox
CC(CCC1CC(C)OC1=O)=NNC(N)=S (stereo not given) | · | · | · | -1 | -1 | · | ·
CCCc1[nH]n(-c2ccc([N+](=O)[O-])cc2)c(=O)c1C=NCCc1c[nH]c2ccccc12 | 30 | 0 | -1 | 3 | -11 | · | ·
COc1ccc(CC2C(=O)NC(C)C(=O)N(C)C3C(=O)N(C)C(Cc4ccc(O)c(c4)Oc4ccc(cc4)C3O)C(=O)NC(C)C(=O)NC(C)C(=O)N2C)cc1 (stereo not given) | · | -2 | 87* | · | · | 95* | 38*
O=C(CN1C(=O)C(=Cc2ccccc2)SC1=S)Nc1cccnc1 | · | · | · | 4 | -6 | · | ·
CC1=C(C(=O)c2ccccc2)C(c2ccc(OC(F)F)cc2)NC(=S)N1 (stereo not given) | 10 | 0 | 50* | 5 | 4 | 47* | 4
Cc1ccc(C(=O)Nc2cccc(C(=O)NCc3ccco3)c2)cc1 | -12 | -1 | 39* | -1 | -4 | 22 | 17*
Cc1cccc(C)c1NS(=O)(=O)c1ccc(-c2cnc(C3CC3)o2)cc1 | -2 | 283* | 25* | 51 | 10 | 14 | 29*
C=C1C(=O)OC2CC1C(OC(C)=O)CC(C)=CCCC(C)=CCCC2(C)O (stereo not given) | · | · | 29* | · | · | 33* | 43*
O=[N+]([O-])c1cc(C=NN2CCCCC2)ccc1Cl | · | · | · | 5 | -3 | · | ·
COc1ccccc1-c1nnc(Nc2nc3c(OC)cccc3s2)o1 | 9 | 0 | 42* | -2 | -6 | 69* | 40*
N#CCC(N)=C(C#N)C#N | -7 | 1 | 61* | 7 | -1 | 18 | -3
CCOc1ccc(NC(=O)C2CCCN(S(=O)(=O)c3ccc4c(c3)CCCN4C(C)=O)C2)cc1 (stereo not given) | 13 | 1 | 20 | 3 | 5 | · | ·
C=C[C@@]1(C)CC(=O)[C@]2(O)[C@@]3(C)[C@@H](O)CCC(C)(C)[C@@H]3[C@H](OC(C)=O)[C@H](O)[C@@]2(C)O1 | · | -1 | 21 | 6 | -8 | · | ·
CC1=CC2OC3CC4OC(=O)C=CC=CC(C(C)O)OCC(O)C5(C)OC5C(=O)OCC2(CC1O)C4(C)C31CO1 (stereo not given) | · | · | 89* | · | · | 96* | 60*
Cc1ccc(N2C(=O)CSC2=NC(=S)Nc2ccccc2)cc1 | · | · | · | -4 | 17 | · | ·
COc1ccc(CN(Cc2nc3ccccc3c(=O)[nH]2)C(=O)NC2CCCCC2)cc1 | -4 | -1 | 25* | 4 | 8 | -1 | -2
CCc1ccc(OC)c(S(=O)(=O)Nc2ccc(Cc3ccncc3)cc2)c1 | 17 | 1 | 42* | -1 | 14 | 30* | 8
COC(=O)c1sc(NC(=O)C2CCCCC2C(=O)O)c(C(=O)OC)c1C (stereo not given) | -6 | -1 | 27* | 5 | -3 | 42* | -9
Cc1cc(NC(=O)CSc2ncnc3ccccc23)no1 | 23 | 0 | 36* | -2 | 1 | 94* | -3
CC(=NNC(=O)CSc1ccccn1)c1ccc([N+](=O)[O-])cc1 | · | · | · | 8 | 1 | · | ·
